{"source": "PubChem BioAssay (NCI)", "note": "Compounds without any hit were thinned out: in the full panel of roughly 83,000, 20% have a hit.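 The test compound was applied at a single concentration to cells in 96-well plates for 48 hours, and percent growth was recorded.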 Active and inactive are the calls of the source. The calls were made as follows: active = growth percent below 10; inactive = the rest."}
{"system": "SK-MEL-2 melanoma", "assay": "NCI-60 one-dose screen, 48 h (100 = growth as untreated, 0 = no growth, -100 = all killed)", "settings": "10 µM"}
{"smiles": "CS(=O)(=O)c1nccc(-c2c(-c3cccc(OCc4ccc(F)cc4)c3)nc3sccn23)n1", "growth": "96% (inactive)"}
{"smiles": "CCOC(=O)c1cc(C(=O)c2ccc(F)cc2F)n2ccccc12", "growth": "91.2% (inactive)"}
{"smiles": "O=C(N/N=C/c1ccc(Cl)cc1)c1ccccc1Nc1cccc(C(F)(F)F)c1", "growth": "70.6% (inactive)"}
{"smiles": "CC(C)(C)OC(=O)N1CCc2c(sc3ncnc(N/N=C/c4ccccc4Br)c23)C1", "growth": "91.7% (inactive)"}
{"smiles": "CC(C)N(CCOc1ccc(-c2nc3sccn3c2-c2ccnc(S(C)(=O)=O)n2)cc1)C(C)C", "growth": "106% (inactive)"}
{"smiles": "CN(C)CCCOc1ccc(NC2=C(Cl)C(=O)C(Nc3ccc(OCCCN(C)C)cc3)=C(Cl)C2=O)cc1", "growth": "-40.2% (active)"}
{"smiles": "COc1cccc(C2C(C#N)=C(N)Oc3cc(N)ccc32)c1", "note": "(centres undefined)", "growth": "24.5% (inactive)"}
{"smiles": "Cc1ccc(NCCN(C)CC(C)O)c2c(=O)c3ccccc3sc12", "note": "(centres undefined)", "growth": "90.6% (inactive)"}
{"smiles": "CCCCN(CCCC)C(=O)[C@H](CC)[C@@H]1CC[C@@H](C)[C@@H]([C@H](C)[C@@H](O)[C@@H](C)C(=O)[C@H](CC)C2O[C@]3(C=C[C@@H](O)[C@]4(CC[C@@](C)([C@H]5CC[C@](O)(CC)[C@H](C)O5)O4)O3)[C@H](C)C[C@@H]2C)O1", "note": "(some centres undefined)", "growth": "-12.4% (active)"}
{"smiles": "CC(C)N(CCOc1cccc(-c2nc3sccn3c2-c2ccnc(S(C)(=O)=O)n2)c1)C(C)C", "growth": "109% (inactive)"}
{"smiles": "NC(=O)c1cccc(-n2ccc3cc(NC(=O)Nc4ccc(Cl)c(C(F)(F)F)c4)ccc32)n1", "growth": "97.2% (inactive)"}
{"smiles": "COc1cccc(-c2nc3sccn3c2-c2cccc(S(C)(=O)=O)c2)c1", "growth": "115% (inactive)"}
{"smiles": "COc1ccc(Cl)cc1Nc1nc(C(F)(F)F)ccc1C(=O)N/N=C/c1ccc(Cl)cc1", "growth": "26.4% (inactive)"}
{"smiles": "CCOc1ccccc1/C=N\\N=C\\c1ccccc1O", "growth": "100% (inactive)"}
{"smiles": "CN(C)c1ccc(/C=N/NC(=O)c2ccccc2Nc2cccc(C(F)(F)F)c2)cc1", "growth": "62.3% (inactive)"}
{"smiles": "COc1cc2cc(Oc3ccc(NC(=O)Nc4cccc(C(F)(F)F)c4)cc3)c(C)nc2cc1OC", "growth": "-35.8% (active)"}
{"smiles": "O=C(Nc1cc(Cl)cc2c1-c1ccc(Cl)cc1C2O)C(Cl)Cl", "note": "(centres undefined)", "growth": "110% (inactive)"}
{"smiles": "C/C(=N\\O)c1ccc(NC(=O)CSc2nnc(-c3ccccc3)n2-c2ccccc2)cc1", "growth": "118% (inactive)"}
{"smiles": "CCN(CC)CCCOc1cccc2c1C(=O)c1cccc(OCCCN(CC)CC)c1C2=O", "growth": "42.1% (inactive)"}
{"system": "EKVX NSCLC", "assay": "NCI-60 one-dose screen, 48 h (100 = growth as untreated, 0 = no growth, -100 = all killed)", "settings": "10 µM"}
{"smiles": "Clc1ccc(/C=C2\\CCCC3C2=Nc2ccccc2NC3c2ccc(Cl)cc2)cc1", "note": "(centres undefined)", "growth": "89.3% (inactive)"}
{"smiles": "CCC(c1ccc(OC)cc1)C(CC)c1ccc(O)c(CN2CCN(C)CC2)c1", "note": "(centres undefined)", "growth": "44.3% (inactive)"}
{"smiles": "CC[C@@H](C(=O)[C@H](C)[C@H](O)[C@@H](C)[C@H]1O[C@H]([C@@H](CC)C(=O)N(CC)CC)CC[C@H]1C)C1O[C@]2(C=C[C@@H](O)[C@]3(CC[C@@](C)([C@H]4CC[C@](O)(CC)[C@H](C)O4)O3)O2)[C@H](C)C[C@@H]1C", "note": "(some centres undefined)", "growth": "1.82% (active)"}
{"smiles": "c1ccc(/C(=N\\Nc2ccc3ccccc3n2)c2ccccn2)cc1", "growth": "15.1% (inactive)"}
{"smiles": "O=C(NCCCNS(=O)(=O)c1ccc(Cl)cc1)Nc1ccc(-n2cc(-c3ccncc3)c(-c3ccc(Cl)c(O)c3)n2)cc1", "growth": "61.7% (inactive)"}
{"smiles": "Nc1ncnc2c1ncn2C1(CO)OCC(O)C(O)C1O", "note": "(centres undefined)", "growth": "100% (inactive)"}
{"smiles": "CN(C)CCOc1ccc(-c2nc3sccn3c2-c2ccnc(S(C)(=O)=O)n2)cc1", "growth": "102% (inactive)"}
{"smiles": "CC[C@H]1OC(=O)[C@H](C)[C@@H](O[C@H]2C[C@@](C)(OC)[C@@H](O)[C@H](C)O2)[C@H](C)[C@@H](O[C@@H]2O[C@H](C)C[C@H](N(C)C)[C@H]2O)[C@](C)(OC)C/C(C)=C2/O[C@@]1(C)C=C2C", "growth": "75% (inactive)"}
{"smiles": "COc1cc(/C=C2\\CCCC3=C2NC(N)=NC3c2cc(OC)c(OC)c(OC)c2)cc(OC)c1OC", "note": "(centres undefined)", "growth": "56% (inactive)"}
{"smiles": "O=[N+]([O-])c1cccc(/C=N/NC(=S)NC23CC4CC(CC(C4)C2)C3)c1", "growth": "71.2% (inactive)"}
{"smiles": "CNC(=O)c1cc(Oc2ccc3c(c2)sc2nc(-c4ccc(N)cc4)cn23)ccn1", "growth": "40.9% (inactive)"}
{"smiles": "COc1ccc2c(c1)OC(N)=C(C#N)C2c1cc(OC)c(OC)c(OC)c1", "note": "(centres undefined)", "growth": "49.7% (inactive)"}
{"smiles": "S=C(NCc1ccccc1)NCc1ccccc1", "growth": "102% (inactive)"}
{"smiles": "CC(=O)OC1C=CC(OC(C)=O)O1", "note": "(centres undefined)", "growth": "99.3% (inactive)"}
{"smiles": "Cc1ccc(Cl)cc1NC(=O)CCl", "growth": "119% (inactive)"}
{"smiles": "CCC(C)[C@H](NC(C)=O)C(=O)N[C@@H](CCCNC(=N)N)C(=O)N[C@@H](CCCCN)C(=O)N[C@@H](CC1CCC(O)CC1)C(=O)NC(C(=O)N[C@@H](CCSC)C(=O)N[C@@H](CCCNC(=N)N)C(=O)N[C@@]1(C)CCC/C=C\\CCC[C@@](C)(C(=O)NC(C(=O)N[C@@H](CCC(=O)O)C(=O)N[C@@H](CC(C)C)C(=O)N[C@H](C(=O)N[C@@H](CCC(=O)O)C(N)=O)C(C)C)[C@@H](C)O)NC(=O)[C@H](CCC(N)=O)NC(=O)[C@H](CC(C)C)NC(=O)[C@H](CC(C)C)NC1=O)[C@@H](C)O", "note": "(some centres undefined)", "growth": "99.5% (inactive)"}
{"smiles": "COc1cc2cc(Oc3ccc(NC(=O)c4cccc(C(F)(F)F)c4)cc3)c(C)nc2cc1OC", "growth": "18.6% (inactive)"}
{"smiles": "COC(=O)C1(O)NC(=C(C#N)C#N)C(C#N)=C1C(=O)c1ccc(OC)c(OC)c1", "note": "(centres undefined)", "growth": "113% (inactive)"}
{"smiles": "COc1ccc(-c2onc(N)c2-c2cc(OC)c3c(c2)OCO3)cc1", "growth": "62% (inactive)"}
{"smiles": "NC(N)=N/N=C(\\c1ccccc1)C(O)c1ccccc1", "note": "(centres undefined)", "growth": "103% (inactive)"}
{"smiles": "COc1cc2cc(Oc3ccc(NC(=O)c4ccccc4)cc3)c(C)nc2cc1OC", "growth": "89.8% (inactive)"}
{"smiles": "CS(=O)(=O)c1nccc(-c2c(-c3cccc(OCc4ccc(F)cc4)c3)nc3sccn23)n1", "growth": "97.2% (inactive)"}
{"smiles": "CCOC(=O)c1cc(C(=O)c2ccc(F)cc2F)n2ccccc12", "growth": "99.7% (inactive)"}
{"smiles": "O=C(N/N=C/c1ccc(Cl)cc1)c1ccccc1Nc1cccc(C(F)(F)F)c1", "growth": "66.6% (inactive)"}
{"smiles": "CC(C)(C)OC(=O)N1CCc2c(sc3ncnc(N/N=C/c4ccccc4Br)c23)C1", "growth": "52.2% (inactive)"}
{"smiles": "CC(C)N(CCOc1ccc(-c2nc3sccn3c2-c2ccnc(S(C)(=O)=O)n2)cc1)C(C)C", "growth": "87.6% (inactive)"}
{"smiles": "CN(C)CCCOc1ccc(NC2=C(Cl)C(=O)C(Nc3ccc(OCCCN(C)C)cc3)=C(Cl)C2=O)cc1", "growth": "-89% (active)"}
{"smiles": "COc1cccc(C2C(C#N)=C(N)Oc3cc(N)ccc32)c1", "note": "(centres undefined)", "growth": "55.7% (inactive)"}
{"smiles": "Cc1ccc(NCCN(C)CC(C)O)c2c(=O)c3ccccc3sc12", "note": "(centres undefined)", "growth": "86.4% (inactive)"}
{"smiles": "CCCCN(CCCC)C(=O)[C@H](CC)[C@@H]1CC[C@@H](C)[C@@H]([C@H](C)[C@@H](O)[C@@H](C)C(=O)[C@H](CC)C2O[C@]3(C=C[C@@H](O)[C@]4(CC[C@@](C)([C@H]5CC[C@](O)(CC)[C@H](C)O5)O4)O3)[C@H](C)C[C@@H]2C)O1", "note": "(some centres undefined)", "growth": "-8.73% (active)"}
{"smiles": "CC(C)N(CCOc1cccc(-c2nc3sccn3c2-c2ccnc(S(C)(=O)=O)n2)c1)C(C)C", "growth": "101% (inactive)"}
{"smiles": "NC(=O)c1cccc(-n2ccc3cc(NC(=O)Nc4ccc(Cl)c(C(F)(F)F)c4)ccc32)n1", "growth": "57.7% (inactive)"}
{"smiles": "COc1cccc(-c2nc3sccn3c2-c2cccc(S(C)(=O)=O)c2)c1", "growth": "78.4% (inactive)"}
{"smiles": "COc1ccc(Cl)cc1Nc1nc(C(F)(F)F)ccc1C(=O)N/N=C/c1ccc(Cl)cc1", "growth": "56.6% (inactive)"}
{"smiles": "CCOc1ccccc1/C=N\\N=C\\c1ccccc1O", "growth": "91.5% (inactive)"}
{"smiles": "CN(C)c1ccc(/C=N/NC(=O)c2ccccc2Nc2cccc(C(F)(F)F)c2)cc1", "growth": "82.2% (inactive)"}
{"smiles": "COc1cc2cc(Oc3ccc(NC(=O)Nc4cccc(C(F)(F)F)c4)cc3)c(C)nc2cc1OC", "growth": "15.4% (inactive)"}
{"smiles": "O=C(Nc1cc(Cl)cc2c1-c1ccc(Cl)cc1C2O)C(Cl)Cl", "note": "(centres undefined)", "growth": "69% (inactive)"}
{"smiles": "C/C(=N\\O)c1ccc(NC(=O)CSc2nnc(-c3ccccc3)n2-c2ccccc2)cc1", "growth": "91.9% (inactive)"}
{"smiles": "CCN(CC)CCCOc1cccc2c1C(=O)c1cccc(OCCCN(CC)CC)c1C2=O", "growth": "54.5% (inactive)"}
